Where a name gives a salt, the structure may show the parent alone. Read-outs that look alike come from different tables or passages of the source. Among all 3,300 compounds or so, about 95 (3%) showed an effect of 50% or more. Shown is part of a subset that was picked to be rich in strong results.
System: HCoV-229E
Design: species or system Huh-7; HTS, protection from HCoV-229E induced cell death, luminescent cell viability (CellCounting-Lite 2.0), inhibition rate
Settings: 24 h post infection, 1 h compound pre-incubation, 10 µM, inhibitor

| Structure (SMILES) | 229E Inhibition rate [%] | 229E Inhibition rate (229E Inhibition rate, 24 h) [%] |
| --- | --- | --- |
| O=C(O)/C=C/c1ccccc1 [Cinnamic acid] |  | 21 |
| C=C1C(=O)[C@]23[C@H](O)[C@H]1CC[C@H]2[C@@]12CO[C@]3(O)[C@@H](O)[C@@H]1C(C)(C)CC[C@@H]2O [Oridonin] | 0 |  |
| COc1cc2c(cc1O)CCN1Cc3c(ccc(OC)c3OC)C[C@@H]21 [Corypalmine] | 8.4 |  |
| COc1c2ccoc2c(O)c2oc(=O)ccc12 [8-Hydroxybergapten] | 7.9 |  |
| C=C(C)[C@H](CC=C(C)C)Cc1c(O)cc(OC)c2c1O[C@H](c1ccc(O)cc1O)[C@@H](O)C2=O [Kushenol I] | 6.5 |  |
| Cc1ncc(CO)c(C(=O)O)c1O [4-Pyridoxic acid] | 22.7 |  |
| Oc1ccc(C2COc3cc(O)ccc3C2)cc1 (racemic) [(±)-Equol] | 11 |  |
| COc1cc(-c2[o+]c3cc(O)cc(O)c3cc2O)cc(O)c1O [Petunidin (chloride)] | 13.2 |  |
| C[C@H](CC[C@@H](O[C@@H]1O[C@H](CO[C@@H]2O[C@H](CO)[C@@H](O)[C@H](O)[C@H]2O)[C@@H](O)[C@H](O)[C@H]1O[C@@H]1O[C@H](CO)[C@@H](O)[C@H](O)[C@H]1O)C(C)(C)O)[C@H]1CC[C@@]2(C)[C@@H]3CC=C4[C@@H](CC[C@H](O[C@@H]5O[C@H](CO[C@@H]6O[C@H](CO)[C@@H](O)[C@H](O)[C@H]6O)[C@@H](O)[C@H](O)[C@H]5O)C4(C)C)[C@]3(C)C(=O)C[C@]12C [11-oxo-mogroside V] | 0 |  |
| O=C(O)C(O)Cc1ccccc1 (racemic) [DL-3-Phenyllactic acid] | 22.4 |  |
| COc1cc(CNC(=O)CCCCCCCC(C)C)ccc1O [Homodihydrocapsaicin I] | 33 |  |
| O=C(O)C(O)Cc1cc2ccccc2[nH]1 (stereo not drawn) [Indolelactic acid] | 16.7 |  |
| CC(=O)c1ccc(O)c(C)c1 [4'-Hydroxy-3'-methylacetophenone] | 11.7 |  |
| CCCCCC1C(=O)CCC1CC(=O)OC (stereo not drawn) [Methyl dihydrojasmonate] | 54.7 |  |
| Cc1cc(C(=O)O)ccc1O [4-Hydroxy-3-methylbenzoic acid] | 61.9 |  |
| O=C(/C=C/c1ccc(O)c(O)c1)O[C@@H]1CC(C(=O)O)=C[C@@H](O)[C@H]1O [5-O-Caffeoylshikimic acid] | 12 |  |
| O=C1CC(C(=O)O)c2c1oc(=O)c1cc(O)c(O)c(O)c21 (stereo not drawn) [Brevifolincarboxylic acid] | 6.4 |  |
| Cc1ccc(C(=O)O)cc1C [3,4-Dimethylbenzoic acid] | 23.9 |  |
| N[C@@H](CCC(=O)O)C(=O)O [L-Glutamic acid (monosodium salt)] |  | 12 |

| Structure (SMILES) | 229E Inhibition rate [%] | 229E Inhibition rate (229E Inhibition rate, 24 h) [%] |
| --- | --- | --- |
| O=C(/C=C/c1ccccc1)c1ccccc1 [trans-Chalcone] |  | 5.4 |
| CC(=O)OC[C@H]1O[C@@H](O[C@@H]2[C@@H](O)[C@H](O[C@@H]3[C@H](O)C(C)(C)C[C@H]4C5=CC[C@@H]6[C@@]7(C)CC[C@H](O[C@@H]8O[C@H](C(=O)O)[C@@H](O)[C@H](O)[C@H]8O[C@@H]8O[C@H](CO)[C@H](O)[C@H](O)[C@H]8O[C@@H]8O[C@H](CO)[C@@H](O)[C@H](O)[C@H]8O)[C@](C)(CO)[C@@H]7CC[C@@]6(C)[C@]5(C)CC[C@@]34C)OC[C@@H]2O)[C@H](OC(C)=O)[C@@H](OC(C)=O)[C@@H]1OC(C)=O [Soyasaponin Ab] | 46.7 |  |
| O=C1/C(=C/c2ccc(O)c(O)c2)COc2cc(O)ccc21 [Sappanone A] | 15.6 |  |
| CC1=C\[C@@H](O)CC(=O)Cc2nc(co2)C(=O)N2CCC=C2C(=O)O[C@H](C(C)C)[C@H](C)/C=C/C(=O)NC\C=C\1 [Virginiamycin M1] | 36.6 |  |
| CCC1(c2ccc(O)cc2)NC(=O)N(C)C1=O (stereo not drawn) [4-Hydroxymephenytoin] | 55.5 |  |
| COc1ccc2cc3[n+](cc2c1OC)CCc1cc2c(cc1-3)OCO2 [Berberine (chloride hydrate)] |  | 34 |
| CCC(O)CC [3-Pentanol] | 19 |  |
| CO[C@@H]1[C@@H](OC)[C@H](C)[C@@](O)(CC(=O)O)O[C@H]1[C@H](C)[C@H]1O[C@@]2(CC[C@@](C)([C@H]3CC[C@@](C)([C@@H]4O[C@@H]([C@H]5O[C@](C)(O)[C@H](C)C[C@@H]5C)C[C@@H]4O[C@@H]4C[C@H](OC)[C@@H](OC)[C@H](C)O4)O3)O2)C[C@H](O)[C@H]1C [Maduramicin (ammonium)] | 3.4 |  |
| CC(=O)OCc1ccccc1 [Benzyl acetate] | 50.3 |  |
| COc1ccc(C(=O)O)cc1O [Isovanillic acid] | 0 |  |
| O=C(O)c1ccc(O)c(O)c1O [2,3,4-Trihydroxybenzoic acid] | 18 |  |
| CN1CCC=C(C(=O)O)C1 [Arecaidine] |  | 7.9 |
| CCOC(=O)/C=C/c1ccccc1 [Ethyl cinnamate] | 4 |  |
| C[C@@H]1O[C@@H](O[C@H]2[C@H](O)[C@@H](O)[C@H](OC[C@H]3O[C@@H](OC(=O)[C@]45CCC(C)(C)C[C@H]4C4=CC[C@@H]6[C@@]7(C)CC[C@H](O[C@@H]8OC[C@H](O)[C@H](O)[C@H]8O)[C@@](C)(CO)[C@@H]7CC[C@@]6(C)[C@]4(C)CC5)[C@H](O)[C@@H](O)[C@@H]3O)O[C@@H]2CO)[C@H](O)[C@H](O)[C@H]1O [Hederacoside D] |  | 40.4 |
| CCc1ccc(O)cc1 [4-Ethylphenol] | 20.1 |  |
| CC1(C)CCC[C@]2(C)[C@H]3CCO[C@]3(C)CC[C@@H]12 [Ambroxide] | 53.4 |  |
| Cc1cc(O[C@@H]2O[C@H](CO)[C@@H](O)[C@H](O)[C@H]2O)c2c(c1)C(=O)c1cccc(O)c1C2=O [Chrysophanein] | 51.1 |  |
| COC(=O)c1ccc(OC)c(O)c1 [Methyl isovanillate] | 12.8 |  |
| C/C=C(/C)C(=O)O[C@@H]1c2c(ccc3ccc(=O)oc23)OC(C)(C)[C@@H]1OC(=O)/C(C)=C\C [(-)-Anomalin] | 51.7 |  |

| Structure (SMILES) | 229E Inhibition rate [%] | 229E Inhibition rate (229E Inhibition rate, 24 h) [%] |
| --- | --- | --- |
| COc1cc(/C=C/C(=O)NCC(O)c2ccc(O)cc2)ccc1O (stereo not drawn) [N-Feruloyloctopamine] | 7.9 |  |
| CC1(C)CCC[C@]2(C)[C@@H](C=O)C(C=O)=CC[C@@H]12 [Polygodial] | 16.5 |  |
| C/C=C(/C)C(=O)O[C@H]1[C@@H](OC(C)=O)c2c(ccc3ccc(=O)oc23)OC1(C)C [Praeruptorin A] | 19.1 |  |
| CCC/C=C1\OC(=O)C2=C1CC[C@H](O)[C@H]2O [Senkyunolide I] | 43.1 |  |
| O=c1ccc2cc(O)c(O)cc2o1 [Esculetin] | 35.1 |  |
| CC(C)(O)[C@@H]1CC[C@](C)([C@H]2[C@@H](O)C[C@@]3(C)[C@@H]4C[C@H](O)[C@H]5C(C)(C)[C@@H](O[C@@H]6OC[C@@H](O)[C@H](O)[C@H]6O[C@@H]6O[C@H](CO)[C@@H](O)[C@H](O)[C@H]6O)CC[C@@]56C[C@@]46CC[C@]23C)O1 [Astragaloside III] | 10.8 |  |
| C[C@@H]1O[C@@H](O[C@H]2[C@H](O[C@H]3CC[C@@]4(C)[C@@H](CC[C@]5(C)[C@@H]4CC=C4[C@@H]6CC(C)(C)CC[C@]6(C(=O)O[C@@H]6O[C@H](CO[C@@H]7O[C@H](CO)[C@@H](O)[C@H](O)[C@H]7O)[C@@H](O)[C@H](O)[C@H]6O)CC[C@]45C)[C@]3(C)CO)OC[C@H](O)[C@@H]2O)[C@H](O)[C@H](O)[C@H]1O [Dipsacoside B] | 11.1 |  |
| O=C(O)C1CSSC1 [Asparagusic acid] | 15.6 |  |
| O=C1C=CCO1 [2(5H)-Furanone] | 8.7 |  |
| C=C(C)[C@H](CC=C(C)C)Cc1c(O)cc(OC)c2c1O[C@H](c1ccc(O)cc1O)CC2=O [Kurarinone] | 19.7 |  |
| C=C(C)[C@H](CC=C(C)C)Cc1c(O)cc(OC)c2c1O[C@H](c1ccc(O)cc1OC)CC2=O [(2S)-2'-Methoxykurarinone] | 62.1 |  |
| OCc1ccccc1O [Salicyl alcohol] | 51.5 |  |
| O=C(O)[C@H](O)c1ccccc1 [D-(-)-Mandelic acid] | 7.5 |  |
| C/C=C(/C)C(=O)O[C@@H]1[C@H](OC(=O)CC(C)C)c2c(ccc3ccc(=O)oc23)OC1(C)C [Praeruptorin C] | 32.9 |  |
| C[C@H](O)C(=O)O [L-Lactic acid] | 58.1 |  |
| O=C(/C=C/c1ccc(O)c(O)c1)O[C@@H](C(=O)O)[C@@H](OC(=O)/C=C/c1ccc(O)c(O)c1)C(=O)O [Chicoric acid] |  | 8 |
| Nc1ccccc1S(=O)(=O)O [2-Aminobenzenesulfonic acid] | 0 |  |
| COc1ccc(C(C)=O)cc1O [3-Hydroxy-4-methoxyacetophenone] | 50.5 |  |
| C/C=C(/C)C(=O)O[C@@H]1c2c(ccc3ccc(=O)oc23)OC(C)(C)[C@@H]1OC(C)=O [Pteryxin] | 4.8 |  |

From paper PMC12431657, “Discovery and mechanistic insights of dibenzoylmethane as a broad spectrum inhibitor of coronavirus” (PLOS Pathogens, 2025)
